# What was measured:
# Experiment in all cases: DAPPL (digital affinity profiling via proximity ligation, sequencing); 10 mM Tris-HCl pH 7.5, 50 mM NaCl, 1 mM DTT, 4% glycerol, room temperature, 30 min; GST-TFs on glutathione beads, 16-mer random dsDNA library, 0.1% formaldehyde crosslink after washing; high values mean tight binding
# [1] = target: T1, FLI1 (Homo sapiens, UniProt Q01543 1-452); conditions: protein: recombinant; tags: N-terminal GST; dsDNA, one strand shown
# T1 sequence: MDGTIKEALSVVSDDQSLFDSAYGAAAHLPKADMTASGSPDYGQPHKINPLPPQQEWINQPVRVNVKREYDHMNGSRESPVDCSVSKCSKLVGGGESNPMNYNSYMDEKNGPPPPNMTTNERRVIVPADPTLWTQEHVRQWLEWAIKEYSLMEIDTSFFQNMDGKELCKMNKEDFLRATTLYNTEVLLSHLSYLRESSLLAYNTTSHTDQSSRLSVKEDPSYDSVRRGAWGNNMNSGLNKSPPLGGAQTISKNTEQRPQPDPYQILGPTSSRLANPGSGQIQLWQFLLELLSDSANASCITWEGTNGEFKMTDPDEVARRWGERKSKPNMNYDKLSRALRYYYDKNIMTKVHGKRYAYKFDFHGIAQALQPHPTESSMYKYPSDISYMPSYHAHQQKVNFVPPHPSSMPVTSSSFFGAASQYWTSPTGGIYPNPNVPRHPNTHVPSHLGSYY
# Procedure, shortened: (§1)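 Beads coated with glutathione captured GST-fused human transcription factors that had been expressed in yeast, and the factors were then given DNA barcodes and pooled with a tag-only sample. The pools were incubated with 200 nmole of a random double-stranded 16-mer DNA library in Tris/NaCl/DTT/glycerol buffer for 30 min at room temperature, washed, crosslinked with 0.1% formaldehyde and proximity-ligated with BsaI/T4 ligase at 37 °C for 1 h. PCR amplification and Illumina NextSeq500 sequencing came last. Binding signal is each hexamer's read frequency for a factor divided by its frequency for the tag-only sample.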
# [2] = target: T2, ELK1 (Homo sapiens, UniProt P19419 1-428); conditions: protein: recombinant; tags: N-terminal GST; dsDNA, one strand shown
# T2 sequence: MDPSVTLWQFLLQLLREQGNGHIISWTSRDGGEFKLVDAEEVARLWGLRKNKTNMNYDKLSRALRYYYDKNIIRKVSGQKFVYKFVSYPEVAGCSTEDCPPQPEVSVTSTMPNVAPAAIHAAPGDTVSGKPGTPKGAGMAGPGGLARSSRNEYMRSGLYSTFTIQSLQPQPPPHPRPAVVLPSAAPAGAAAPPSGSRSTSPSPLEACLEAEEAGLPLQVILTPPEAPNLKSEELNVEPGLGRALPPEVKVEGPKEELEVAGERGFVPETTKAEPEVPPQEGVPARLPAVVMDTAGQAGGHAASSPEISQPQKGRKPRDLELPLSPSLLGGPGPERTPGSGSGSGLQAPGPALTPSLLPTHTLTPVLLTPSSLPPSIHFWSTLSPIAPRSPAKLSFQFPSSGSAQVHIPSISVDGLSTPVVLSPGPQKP
# Procedure, shortened: as §1
# [3] = target: T3, GABPA (Homo sapiens, UniProt Q06546 1-454); conditions: protein: recombinant; tags: N-terminal GST; dsDNA, one strand shown
# T3 sequence: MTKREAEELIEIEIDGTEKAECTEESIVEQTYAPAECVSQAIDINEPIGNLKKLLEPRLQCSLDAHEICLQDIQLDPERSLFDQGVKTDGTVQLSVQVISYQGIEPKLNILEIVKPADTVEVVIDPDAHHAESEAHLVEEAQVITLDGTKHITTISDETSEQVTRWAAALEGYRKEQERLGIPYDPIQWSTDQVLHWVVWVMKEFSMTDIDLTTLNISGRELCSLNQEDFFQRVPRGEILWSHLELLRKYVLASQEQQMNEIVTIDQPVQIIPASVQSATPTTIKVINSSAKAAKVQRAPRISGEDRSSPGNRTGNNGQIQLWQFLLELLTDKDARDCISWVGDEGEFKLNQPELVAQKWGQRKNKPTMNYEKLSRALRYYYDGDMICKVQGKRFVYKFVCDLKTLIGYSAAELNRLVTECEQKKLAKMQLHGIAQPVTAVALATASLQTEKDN
# Procedure, shortened: as §1
# [4] = target: T4, ERG (Homo sapiens, UniProt P11308 1-479); conditions: protein: recombinant; tags: N-terminal GST; dsDNA, one strand shown
# T4 sequence: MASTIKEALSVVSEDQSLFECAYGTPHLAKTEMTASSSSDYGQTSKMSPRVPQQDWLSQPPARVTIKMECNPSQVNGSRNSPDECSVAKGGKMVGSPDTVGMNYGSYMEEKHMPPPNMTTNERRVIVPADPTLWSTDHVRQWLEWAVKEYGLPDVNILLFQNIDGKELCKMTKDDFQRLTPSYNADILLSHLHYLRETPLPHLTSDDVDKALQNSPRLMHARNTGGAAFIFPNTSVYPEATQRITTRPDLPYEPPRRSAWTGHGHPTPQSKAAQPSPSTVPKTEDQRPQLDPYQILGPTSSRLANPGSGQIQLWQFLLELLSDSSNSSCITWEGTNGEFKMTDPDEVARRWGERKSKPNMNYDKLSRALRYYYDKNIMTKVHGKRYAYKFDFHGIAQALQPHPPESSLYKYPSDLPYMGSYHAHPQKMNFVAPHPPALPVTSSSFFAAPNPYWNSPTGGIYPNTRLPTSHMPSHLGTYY
# Procedure, shortened: as §1
# [5] = target: ELF1 (Homo sapiens, UniProt P32519 1-619); conditions: protein: recombinant; tags: N-terminal GST; dsDNA, one strand shown
# ELF1, sequence (P32519 whole entry): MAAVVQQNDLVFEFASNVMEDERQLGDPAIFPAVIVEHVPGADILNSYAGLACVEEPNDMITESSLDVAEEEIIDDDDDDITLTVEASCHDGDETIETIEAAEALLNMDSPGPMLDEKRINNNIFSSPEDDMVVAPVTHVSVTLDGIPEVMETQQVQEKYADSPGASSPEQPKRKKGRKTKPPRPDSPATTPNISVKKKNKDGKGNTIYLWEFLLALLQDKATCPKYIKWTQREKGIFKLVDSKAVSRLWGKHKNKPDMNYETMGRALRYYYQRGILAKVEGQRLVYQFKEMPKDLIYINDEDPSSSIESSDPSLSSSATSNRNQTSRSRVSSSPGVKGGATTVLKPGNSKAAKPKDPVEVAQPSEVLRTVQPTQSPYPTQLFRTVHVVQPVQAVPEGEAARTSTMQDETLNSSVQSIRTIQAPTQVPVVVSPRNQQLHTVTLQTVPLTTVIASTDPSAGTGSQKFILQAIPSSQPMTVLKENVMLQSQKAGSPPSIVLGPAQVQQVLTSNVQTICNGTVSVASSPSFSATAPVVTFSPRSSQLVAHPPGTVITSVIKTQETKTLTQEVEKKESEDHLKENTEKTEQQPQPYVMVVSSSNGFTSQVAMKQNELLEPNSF
# Procedure, shortened: as §1
# [6] = target: T5, EHF (Homo sapiens, UniProt Q9NZC4 1-300); conditions: protein: recombinant; tags: N-terminal GST; dsDNA, one strand shown
# T5 sequence: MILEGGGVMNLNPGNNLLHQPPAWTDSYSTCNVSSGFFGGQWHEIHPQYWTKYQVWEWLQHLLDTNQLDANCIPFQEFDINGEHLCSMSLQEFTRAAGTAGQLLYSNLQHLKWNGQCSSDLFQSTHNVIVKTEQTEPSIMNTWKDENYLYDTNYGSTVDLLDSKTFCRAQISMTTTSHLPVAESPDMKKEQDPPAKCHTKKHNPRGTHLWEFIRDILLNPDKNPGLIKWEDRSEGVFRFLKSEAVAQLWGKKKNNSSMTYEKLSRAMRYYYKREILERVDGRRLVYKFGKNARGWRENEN
# Procedure, shortened: as §1
# [7] = target: SPI1 (Homo sapiens, UniProt P17947 1-270); conditions: protein: recombinant; tags: N-terminal GST; dsDNA, one strand shown
# Procedure, shortened: as §1
# [8] = target: SPIB (Homo sapiens, UniProt Q01892 1-262); conditions: protein: recombinant; tags: N-terminal GST; dsDNA, one strand shown
# SPIB, sequence (Q01892 whole entry): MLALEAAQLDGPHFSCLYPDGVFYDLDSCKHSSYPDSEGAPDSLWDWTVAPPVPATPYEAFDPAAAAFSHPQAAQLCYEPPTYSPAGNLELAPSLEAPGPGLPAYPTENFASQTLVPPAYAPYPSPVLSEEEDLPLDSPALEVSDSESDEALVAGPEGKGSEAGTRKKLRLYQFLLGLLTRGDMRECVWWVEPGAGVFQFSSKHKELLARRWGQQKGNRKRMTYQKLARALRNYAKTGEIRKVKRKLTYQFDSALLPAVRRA
# Procedure, shortened: as §1
# [9] = target: T6, ELK3 (Homo sapiens, UniProt P41970 1-407); conditions: protein: recombinant; tags: N-terminal GST; dsDNA, one strand shown
# T6 sequence: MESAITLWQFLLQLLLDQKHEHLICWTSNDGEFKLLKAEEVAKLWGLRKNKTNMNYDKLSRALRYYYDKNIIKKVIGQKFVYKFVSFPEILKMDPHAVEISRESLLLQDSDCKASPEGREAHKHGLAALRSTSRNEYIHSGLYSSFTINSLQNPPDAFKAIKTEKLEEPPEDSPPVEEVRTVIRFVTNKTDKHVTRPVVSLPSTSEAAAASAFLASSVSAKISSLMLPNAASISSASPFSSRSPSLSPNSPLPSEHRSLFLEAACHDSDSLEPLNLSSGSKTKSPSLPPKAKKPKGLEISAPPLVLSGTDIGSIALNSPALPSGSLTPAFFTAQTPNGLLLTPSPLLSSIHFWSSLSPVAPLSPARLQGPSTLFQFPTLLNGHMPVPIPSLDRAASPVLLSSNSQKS
# Procedure, shortened: as §1
# [10] = target: T7, FEV (Homo sapiens, UniProt Q99581 1-238); conditions: protein: recombinant; tags: N-terminal GST; dsDNA, one strand shown
# T7 sequence: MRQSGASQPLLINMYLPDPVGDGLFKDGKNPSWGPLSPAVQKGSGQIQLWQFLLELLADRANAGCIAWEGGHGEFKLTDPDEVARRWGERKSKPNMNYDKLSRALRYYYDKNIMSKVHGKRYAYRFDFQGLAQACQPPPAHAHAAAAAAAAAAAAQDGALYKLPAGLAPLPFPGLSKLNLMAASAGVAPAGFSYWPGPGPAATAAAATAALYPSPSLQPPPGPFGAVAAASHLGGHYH
# Procedure, shortened: as §1
# [11] = target: ETV5 (Homo sapiens, UniProt P41161 1-510); conditions: protein: recombinant; tags: N-terminal GST; dsDNA, one strand shown
# ETV5, sequence (P41161 whole entry): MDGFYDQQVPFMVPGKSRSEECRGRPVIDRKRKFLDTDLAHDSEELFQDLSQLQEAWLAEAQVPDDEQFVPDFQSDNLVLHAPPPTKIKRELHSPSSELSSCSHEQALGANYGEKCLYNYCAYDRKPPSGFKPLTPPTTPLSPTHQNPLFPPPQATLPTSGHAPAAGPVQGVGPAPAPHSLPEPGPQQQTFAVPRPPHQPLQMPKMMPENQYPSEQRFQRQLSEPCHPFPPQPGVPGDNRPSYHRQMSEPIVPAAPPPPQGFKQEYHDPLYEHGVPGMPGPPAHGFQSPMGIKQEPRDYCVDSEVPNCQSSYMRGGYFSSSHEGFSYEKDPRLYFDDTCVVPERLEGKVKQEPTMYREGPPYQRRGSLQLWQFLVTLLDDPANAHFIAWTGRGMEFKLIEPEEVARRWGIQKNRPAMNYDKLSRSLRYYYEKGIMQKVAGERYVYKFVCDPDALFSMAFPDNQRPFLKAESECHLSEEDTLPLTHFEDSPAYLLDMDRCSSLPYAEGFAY
# Procedure, shortened: as §1
# [12] = target: HSF1 (Homo sapiens, UniProt Q00613 1-529); conditions: protein: recombinant; tags: N-terminal GST; chain copies: 3; dsDNA, one strand shown
# HSF1, sequence (Q00613 whole entry): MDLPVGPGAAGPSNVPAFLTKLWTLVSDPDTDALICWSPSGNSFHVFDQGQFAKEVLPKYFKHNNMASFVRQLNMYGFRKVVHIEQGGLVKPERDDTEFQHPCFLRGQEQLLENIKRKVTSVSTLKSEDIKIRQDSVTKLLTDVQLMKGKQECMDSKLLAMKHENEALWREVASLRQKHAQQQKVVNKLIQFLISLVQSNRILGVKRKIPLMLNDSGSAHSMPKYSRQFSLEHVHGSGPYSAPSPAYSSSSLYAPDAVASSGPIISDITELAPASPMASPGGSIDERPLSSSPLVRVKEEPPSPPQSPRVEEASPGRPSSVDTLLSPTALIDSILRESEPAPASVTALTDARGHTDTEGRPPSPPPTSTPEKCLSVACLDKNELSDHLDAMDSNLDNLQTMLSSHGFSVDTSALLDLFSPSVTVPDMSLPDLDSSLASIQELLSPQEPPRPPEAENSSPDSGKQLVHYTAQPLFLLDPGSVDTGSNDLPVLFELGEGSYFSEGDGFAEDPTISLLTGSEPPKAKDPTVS
# Procedure, shortened: as §1
# [13] = target: T8, SPIC (Homo sapiens, UniProt Q8N5J4 1-248); conditions: protein: recombinant; tags: N-terminal GST; dsDNA, one strand shown
# T8 sequence: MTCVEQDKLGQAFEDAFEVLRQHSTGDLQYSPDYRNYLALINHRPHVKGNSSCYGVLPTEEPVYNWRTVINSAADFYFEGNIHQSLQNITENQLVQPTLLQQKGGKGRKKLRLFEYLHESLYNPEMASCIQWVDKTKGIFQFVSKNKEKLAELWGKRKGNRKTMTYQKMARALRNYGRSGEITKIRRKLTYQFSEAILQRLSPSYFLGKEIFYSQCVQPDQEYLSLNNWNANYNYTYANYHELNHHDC
# Procedure, shortened: as §1
# [14] = target: ELF4 (Homo sapiens, UniProt Q99607 1-663); conditions: protein: recombinant; tags: N-terminal GST; dsDNA, one strand shown
# ELF4, sequence (Q99607 whole entry): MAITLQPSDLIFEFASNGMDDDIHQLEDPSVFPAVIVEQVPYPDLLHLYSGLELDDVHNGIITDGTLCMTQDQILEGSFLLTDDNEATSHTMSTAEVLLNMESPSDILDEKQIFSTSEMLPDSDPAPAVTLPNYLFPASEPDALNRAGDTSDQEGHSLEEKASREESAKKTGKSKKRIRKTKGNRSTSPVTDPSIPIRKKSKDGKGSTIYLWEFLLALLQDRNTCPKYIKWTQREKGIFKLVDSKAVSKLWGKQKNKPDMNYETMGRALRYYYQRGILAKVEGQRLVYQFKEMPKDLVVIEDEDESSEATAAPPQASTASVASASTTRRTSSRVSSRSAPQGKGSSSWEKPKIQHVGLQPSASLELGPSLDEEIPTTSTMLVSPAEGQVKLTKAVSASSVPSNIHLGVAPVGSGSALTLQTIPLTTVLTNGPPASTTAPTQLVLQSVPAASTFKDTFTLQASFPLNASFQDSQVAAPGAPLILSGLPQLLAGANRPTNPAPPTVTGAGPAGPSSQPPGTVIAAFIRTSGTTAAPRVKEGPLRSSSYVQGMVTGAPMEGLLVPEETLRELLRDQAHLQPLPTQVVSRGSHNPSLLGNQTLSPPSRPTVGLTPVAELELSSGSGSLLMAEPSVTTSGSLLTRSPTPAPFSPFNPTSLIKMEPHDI
# Procedure, shortened: as §1
# [15] = target: T9, ELK4 (Homo sapiens, UniProt P28324-2 1-405); conditions: protein: recombinant; tags: N-terminal GST; dsDNA, one strand shown
# T9 sequence: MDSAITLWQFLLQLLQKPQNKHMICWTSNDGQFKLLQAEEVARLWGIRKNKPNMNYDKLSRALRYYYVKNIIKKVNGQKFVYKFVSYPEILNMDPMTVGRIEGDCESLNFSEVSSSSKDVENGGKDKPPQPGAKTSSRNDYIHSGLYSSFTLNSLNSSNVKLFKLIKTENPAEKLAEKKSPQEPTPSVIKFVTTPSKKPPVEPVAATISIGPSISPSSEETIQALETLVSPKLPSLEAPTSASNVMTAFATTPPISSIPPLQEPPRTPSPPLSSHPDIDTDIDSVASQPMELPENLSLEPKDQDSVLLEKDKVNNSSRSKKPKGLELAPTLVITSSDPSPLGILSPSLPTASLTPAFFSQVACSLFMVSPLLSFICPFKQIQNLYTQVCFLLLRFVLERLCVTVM
# Procedure, shortened: as §1
# [16] = target: T10, ETV2 (Homo sapiens, UniProt O00321 1-342); conditions: protein: recombinant; tags: N-terminal GST; dsDNA, one strand shown
# T10 sequence: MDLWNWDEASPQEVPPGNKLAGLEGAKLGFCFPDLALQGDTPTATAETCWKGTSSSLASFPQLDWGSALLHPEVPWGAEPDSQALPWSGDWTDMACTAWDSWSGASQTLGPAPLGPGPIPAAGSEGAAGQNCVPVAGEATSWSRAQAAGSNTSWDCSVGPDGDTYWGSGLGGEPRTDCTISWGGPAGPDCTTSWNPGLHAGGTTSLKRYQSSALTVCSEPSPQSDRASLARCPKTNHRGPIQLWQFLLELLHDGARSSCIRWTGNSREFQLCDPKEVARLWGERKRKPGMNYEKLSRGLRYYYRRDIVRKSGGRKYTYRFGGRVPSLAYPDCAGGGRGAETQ
# Procedure, shortened: as §1
# [17] = target: T11, ELF3 (Homo sapiens, UniProt P78545 1-371); conditions: protein: recombinant; tags: N-terminal GST; dsDNA, one strand shown
# T11 sequence: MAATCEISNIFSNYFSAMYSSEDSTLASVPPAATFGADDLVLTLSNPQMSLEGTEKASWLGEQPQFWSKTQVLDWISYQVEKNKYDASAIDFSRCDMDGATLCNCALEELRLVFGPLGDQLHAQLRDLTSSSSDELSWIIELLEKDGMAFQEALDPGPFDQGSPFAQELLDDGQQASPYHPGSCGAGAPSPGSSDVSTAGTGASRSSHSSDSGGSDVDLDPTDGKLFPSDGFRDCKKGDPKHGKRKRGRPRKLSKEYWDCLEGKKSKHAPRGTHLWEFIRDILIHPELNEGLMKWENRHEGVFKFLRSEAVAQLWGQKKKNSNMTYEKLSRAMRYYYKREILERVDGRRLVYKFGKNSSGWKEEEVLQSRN
# Procedure, shortened: as §1
# [18] = target: CRX (Homo sapiens, UniProt O43186 1-299); conditions: protein: recombinant; tags: N-terminal GST; dsDNA, one strand shown
# CRX, sequence (O43186 whole entry): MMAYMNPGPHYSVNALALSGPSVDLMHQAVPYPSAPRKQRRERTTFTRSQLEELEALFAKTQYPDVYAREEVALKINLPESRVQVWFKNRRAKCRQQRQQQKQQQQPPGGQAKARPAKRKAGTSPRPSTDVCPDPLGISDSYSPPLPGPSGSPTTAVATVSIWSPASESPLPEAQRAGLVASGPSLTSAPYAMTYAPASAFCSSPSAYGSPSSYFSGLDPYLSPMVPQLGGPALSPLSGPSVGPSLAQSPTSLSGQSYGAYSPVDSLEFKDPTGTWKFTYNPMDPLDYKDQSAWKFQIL
# Procedure, shortened: as §1
# [19] = target: ETV1 (Homo sapiens, UniProt P50549 1-477); conditions: protein: recombinant; tags: N-terminal GST; dsDNA, one strand shown
# ETV1, sequence (P50549 whole entry): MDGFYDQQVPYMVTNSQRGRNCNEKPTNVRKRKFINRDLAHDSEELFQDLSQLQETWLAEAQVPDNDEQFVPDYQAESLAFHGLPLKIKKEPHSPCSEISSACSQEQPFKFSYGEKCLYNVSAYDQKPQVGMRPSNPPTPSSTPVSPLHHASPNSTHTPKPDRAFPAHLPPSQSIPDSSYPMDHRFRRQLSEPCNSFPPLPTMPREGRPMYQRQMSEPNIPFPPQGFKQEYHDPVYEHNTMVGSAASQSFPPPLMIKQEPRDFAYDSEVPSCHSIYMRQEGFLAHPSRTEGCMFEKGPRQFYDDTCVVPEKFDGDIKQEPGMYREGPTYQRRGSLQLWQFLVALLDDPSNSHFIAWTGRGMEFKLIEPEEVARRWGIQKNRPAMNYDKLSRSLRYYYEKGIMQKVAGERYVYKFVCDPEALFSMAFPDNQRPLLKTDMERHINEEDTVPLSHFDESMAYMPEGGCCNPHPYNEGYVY
# Procedure, shortened: as §1
sequence,measurement,setting,value
TCATTT,binding signal,[1],"1.36 fold enrichment (6-mer frequency, TF over GST control)"
same,binding signal,[2],"1.33 fold enrichment (6-mer frequency, TF over GST control)"
same,binding signal,[3],"1.19 fold enrichment (6-mer frequency, TF over GST control)"
same,binding signal,[4],"1.35 fold enrichment (6-mer frequency, TF over GST control)"
same,binding signal,[5],"1.25 fold enrichment (6-mer frequency, TF over GST control)"
same,binding signal,[6],"1.36 fold enrichment (6-mer frequency, TF over GST control)"
same,binding signal,[7],"1.5 fold enrichment (6-mer frequency, TF over GST control)"
same,binding signal,[8],"1.34 fold enrichment (6-mer frequency, TF over GST control)"
same,binding signal,[9],"1.16 fold enrichment (6-mer frequency, TF over GST control)"
same,binding signal,[10],"1.38 fold enrichment (6-mer frequency, TF over GST control)"
same,binding signal,[11],"1.4 fold enrichment (6-mer frequency, TF over GST control)"
same,binding signal,[12],"1.14 fold enrichment (6-mer frequency, TF over GST control)"
same,binding signal,[13],"1.41 fold enrichment (6-mer frequency, TF over GST control)"
same,binding signal,[14],"1.34 fold enrichment (6-mer frequency, TF over GST control)"
same,binding signal,[15],"1.37 fold enrichment (6-mer frequency, TF over GST control)"
same,binding signal,[16],"1.5 fold enrichment (6-mer frequency, TF over GST control)"
same,binding signal,[17],"1.24 fold enrichment (6-mer frequency, TF over GST control)"
same,binding signal,[18],"1.16 fold enrichment (6-mer frequency, TF over GST control)"
same,binding signal,[19],"1.41 fold enrichment (6-mer frequency, TF over GST control)"

# — article PMC7862700, “An all-to-all approach to the identification of sequence-specific readers for epigenetic DNA modifications on cytosine”
